Where “and” joins values, the source holds several entries; their conditions need not be identical. Equal values may be shown once. Where a structure was tested more than once in an assay, its records may differ in their call. Calls of active or inactive are those of the source. How the source made its calls: active means hit-call score of the fitted dose curve at least 0.9, where 1 is the maximum; inactive means score below 0.9.
Experiment: BSK_SAg_PBMCCytotoxicity: PBMC Cytotoxicity Assessment in the BioMAP Diversity Plus: SAg Assay (AID 2283093);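 further: fitted both ways against DMSO so a hit may be loss or gain of signal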
Settings: primary human HUVEC with PBMC
Method: BSK_SAg is a cell-based, multiplexed-readout assay that uses umbilical vein endothelium and peripheral blood mononuclear cells, a human vascular primary cell co-culture, with measurements taken at 24 hours after chemical dosing in a 96-well plate.BSK_SAg_PBMCCytotoxicity is an assay component measured in the BSK_SAg assay. It measures Alamar blue related to cell death using Alamar Blue Reduction technology.Data from the assay component BSK_SAg_PBMCCytotoxicity was analyzed into 1 assay endpoint. This assay endpoint, BSK_SAg_PBMCCytotoxicity, was analyzed with bidirectional fitting relative to DMSO as the negative control and baseline of activity. Using a type of viability reporter, gain or loss-of-signal activity can be used to understand changes in the viability. Furthermore, this assay endpoint can be referred to as a secondary readout, because this assay has produced multiple assay endpoints where this one serves a viability function. To generalize the intended target to other relatable targets, this assay endpoint is annotated to the cell cycle intended target family, where the subfamily is cytotoxicity.
The levels of cell surface (or secreted, indicated by the prefix "s") biomarker endpoints were measured by ELISA. Overt cytotoxicity to cells in confluent adherent cultures (all systems other than the BT system) was assessed by measuring total protein levels using sulforhodamine B (SRB) staining in parallel cultures at the time of biomarker measurements, indicated as SRB endpoints. For proliferation assays for adherent cell types, individual cell types are cultured at sub-confluence and relative cell numbers quantified by SRB staining at time points optimized for each system (48 h: 3C and CASM3C systems; 72 h: BT and HDF3CGF systems; 96 h: SAg system). SRB was performed by staining cells with 0.1% SRB after fixation with 10% TCA and reading wells at 560 nm.Viability and proliferation of PBMC (T cells) was quantified by Alamar Blue reduction for the SAg and BT systems. For PBMC viability (referred to as PBMC Cytotoxicity within the assay endpoint names), cells were plated (75,000/well in a 96-well plate) and then chemical samples added for 1 h before addition of activators, SEB and TSST-1 (20 ng/mL final concentration each). Cells were incubated for 90 h. Then, Alamar Blue (20 uL/well) (Invitrogen, Cat DAL1100) was added for 6 h, and the plates were read with a fluorescence microplate reader at 546/580 nm (excitation/emission). For PBMC proliferation, cells were plated and activated as above but incubated for only 16 h prior to addition of Alamar Blue. Plates were read after 6 h.

| SMILES | outcome | AC50 |
| --- | --- | --- |
| O=S(=O)(OCCOC(F)(F)F)C(F)(F)F | inactive |  |
| OCCCC(F)(F)C(F)(F)C(F)(F)C(F)(F)C(F)(F)C(F)(F)C(F)(F)F |  | 14.4 µM (active) and 14.8 µM (active) |
| O=C(O)C(F)(OC(F)(F)C(F)(OC(F)(F)C(F)(OC(F)(F)C(F)(F)C(F)(F)F)C(F)(F)F)C(F)(F)F)C(F)(F)F (stereo not given) | inactive |  |
| C=C(C)C(=O)OCCC(F)(F)C(F)(F)C(F)(F)C(F)(F)C(F)(C(F)(F)F)C(F)(F)F | inactive |  |
| C=CC(F)(F)C(F)(F)C(F)(F)C(F)(F)C(F)(F)C(F)(F)C(F)(F)C(F)(F)C=C | inactive |  |
| C=CC(=O)OCC(F)(F)C(F)(F)C(F)(F)C(F)(F)C(F)(F)C(F)(F)C(F)(F)F | inactive |  |
| OCC(F)(F)C(F)(F)C(F)(F)C(F)(F)C(F)(F)C(F)F | inactive |  |
| Oc1ccc(Nc2ccccc2)cc1 |  | 3.57 µM (active) |
| O=C(O)C=C(C(F)(F)F)C(F)(F)F | inactive |  |
| CS(C)(=O)=O | inactive |  |
| CCCCCCC(C)OC(=O)CCCCC(=O)OC(C)CCCCCC (stereo not given) | inactive |  |
| COC(=O)CCC(F)(F)C(F)(F)C(F)(F)C(F)(F)F | inactive |  |
| FC(F)(F)C(F)(F)C(F)(F)C(F)(F)C(F)(F)C(F)(F)C(F)(F)C(F)(F)CCS | inactive |  |
| C#C[C@]1(O)CC[C@H]2[C@@H]3CCc4cc(OC)ccc4[C@H]3CC[C@@]21C |  | 33.4 µM (active) |
| C=C(C)C(=O)OCC(F)(F)C(F)(F)C(F)(F)F | inactive |  |
| C=CC(F)(F)C(F)(F)C(F)(F)C(F)(F)C(F)(F)C(F)(F)C(F)(F)C(F)(F)F | inactive |  |
| OCC(F)(F)C(F)(F)C(F)(F)C(F)F | inactive |  |
| CC(=O)Nc1ccc(N=Nc2cc(C)ccc2O)cc1 | inactive |  |
| CC(C)(C)C(=O)CC(=O)C(F)(F)C(F)(F)C(F)(F)F | inactive | 53.9 µM (active) |
| C=CC/C=C/C/C=C/C/C=C/C | inactive |  |

| SMILES | outcome | AC50 |
| --- | --- | --- |
| C=CC(=O)OCC(F)(F)C(F)(F)C(F)(F)C(F)(F)COC(=O)C=C |  | 28.9 µM (active) and 30 µM (active) |
| FC(F)(F)C(F)(F)C(F)(F)C(F)(F)C(F)(F)C(F)(F)CC1CO1 (stereo not given) | inactive |  |
| CCCCCCCCC(F)(F)C(F)(F)C(F)(F)C(F)(F)C(F)(F)C(F)(F)F | inactive |  |
| O=C(O)C(F)(OC(F)(F)C(F)(OC(F)(F)C(F)(F)C(F)(F)F)C(F)(F)F)C(F)(F)F (stereo not given) | inactive |  |
| N=C(N)C(F)(F)C(F)(F)C(F)(F)C(F)(F)C(F)(F)C(F)(F)C(F)(F)F |  | 45.9 µM (active) and 55.1 µM (active) |
| FC(F)(F)C(F)(F)C(F)(F)C(F)(F)C(F)(F)C(F)(F)CCS | inactive |  |
| OCC(F)(F)C(F)(F)C(F)(F)F | inactive |  |
| CCc1c(Br)c(Br)c(Br)c(Br)c1Br | inactive |  |
| FC(F)(F)C(F)(F)C(F)(F)C(F)(F)C(F)(F)C(F)(F)C(F)(F)I | inactive |  |
| CCCCCCCOC(=O)c1ccccc1C(=O)OCCCCCCC |  | 3.28 µM (active) |
| C=C(C)C(=O)OCC(F)(F)C(F)(F)C(F)(F)C(F)(F)C(F)(F)C(F)(F)C(F)(F)F | inactive |  |
| CCCCCCOC(=O)c1ccccc1O |  | 36.9 µM (active) and 44.8 µM (active) |
| O=C(O)C(F)(F)C(F)(F)C(F)(F)C(F)(F)C(F)(F)C(F)(F)C(F)(F)C(F)(F)C(F)(F)C(F)(F)C(F)(F)C(F)(F)F | inactive |  |
| O=C(O)C(F)(F)C(F)(F)F | inactive |  |
| CCCCOCCOCCOC(=O)CCCCC(=O)OCCOCCOCCCC | inactive |  |
| FC(F)(F)C(F)(F)C(F)(F)N(C(F)(F)C(F)(F)C(F)(F)F)C(F)(F)C(F)(F)C(F)(F)F | inactive |  |
| CCO[Si](CCC(F)(F)C(F)(F)C(F)(F)C(F)(F)C(F)(F)C(F)(F)F)(OCC)OCC | inactive |  |
| O=C(Cl)C(F)(F)C(F)(F)C(F)(F)C(F)(F)C(F)(F)C(F)(F)C(F)(F)C(F)(F)F | inactive |  |
| CCCCCCCCCCCCCCCC[N+](C)(C)Cc1ccccc1 |  | 1.17 µM (active) |

From PubChem BioAssay (EPA / NIEHS)
